From PubChem BioAssay AID463173 (ICCB-Longwood Screening Facility, Harvard Medical School, 2010)
Among all 52,000 compounds or so, about 4,300 (8.3%) were called active. No stated cut-off is given here; in the data, active means survival mostly below about 52% (no sharp cut-off); inactive means mostly above about 56%. The sample as a whole holds a higher share of actives than the screen did.

The compounds below were run on DeltatarO mutant (assay: growth inhibition of S. aureus wild type versus tarO mutant, primary screen, teichoic acid synthesis inhibitors, RN4220, OD600 (AID 463173)). Conditions: OD600, 18 h, hits give low values, screened at 18.75 µg/mL (by protocol).
For CCOCCCNC(=O)C1CCCN(c2ncnc3onc(C)c23)C1 (stereo not given), the survival was 68% (inactive). With COc1cc([N+](=O)[O-])ccc1NC(=O)N1CCN(c2cc(-c3noc(C)n3)ccc2C)CC1 the survival was 94% (inactive). c1ccc(Oc2ccc(N=NN3CCCCC3)cc2)cc1 was tested, and the survival was 74% (inactive). In the case of CCc1ccc(NC(=O)CSc2ccc(-c3sc(-c4ccccc4)nc3C)nn2)cc1, the survival is reported as 38% (inactive). In the case of CN(C)Cn1c(O)c(N=NC(=O)c2ccccc2)c2ccccc21, the survival is reported as 93% (inactive). For CC(C(=O)c1ccccc1)C1(O)C(=O)Nc2ccccc21 (stereo not given), the survival was 94% (inactive). With Cc1ccc(-c2nc(C)c(CCNS(=O)(=O)c3ccc(F)c(C(F)(F)F)c3)s2)cc1 the survival was -4% (active). Cn1c(=O)n(Cc2ccccc2Cl)c(=O)c2c1nc1n2CCN1c1ccccc1 was tested, and the survival was 73% (inactive). In the case of Cc1cc(C)nc(NC(=O)C(c2ccccc2)c2ccccc2)n1, the survival is reported as 115% (inactive). With O=C(CC1Sc2ccc(C(F)(F)F)cc2NC1=O)Nc1ccc(Cl)c(C(F)(F)F)c1 (stereo not given) the survival was 22% (active). In the case of CCOc1ccccc1NC(=O)N(C)CCc1c(C)nn(CC)c1C, the survival is reported as 120% (inactive). With CC(C)Cn1c(N2CCN(C(=O)Nc3ccc(Cl)cc3)CC2)nc2ccccc21 the survival was 102% (inactive). With Cc1cccc(Cn2c(=O)n3nc(-c4ccccc4)nc3c3ccccc32)c1 the survival was -16% (active). In the case of CCc1ccc(C(=O)c2cn(CC(=O)Nc3ccc(OC)cc3)c3cc4c(cc3c2=O)OCO4)cc1, the survival is reported as 81% (inactive). Cc1ccc(NC(=O)Nc2cn(CC(C)C)c(=O)c3ccccc23)cc1N(C)C was tested, and the survival was 78% (inactive). COc1ccc(NC(=O)CSc2nc3ccccc3nc2N2CCOCC2)c(OC)c1 was tested, and the survival was 76% (inactive). For CSc1nc(NC(N)=S)nc(NC(C)C)n1, the survival was 76% (inactive). For Cc1ccc2onc(CC(=O)Nc3cc(F)ccc3F)c2c1, the survival was 48% (inactive). With COc1ccc(CCC(=O)NCc2ccc3c(c2)CCN3C(=O)c2ccc(C)cc2)cc1 the survival was 75% (inactive). With Cc1cccc(OCCn2c(-c3ccc(Cl)cc3)nc3ccccc3c2=O)c1C the survival was 77% (inactive). Cc1ccc2cc3cc(C(=O)N4CCN(c5ccccc5)CC4)oc3nc2c1 was tested, and the survival was 61% (inactive). COc1ccc(-c2cc(C(F)(F)F)nc(SCC(=O)NC(C)c3ccccc3)n2)cc1 (stereo not given) was tested, and the survival was 60% (inactive). In the case of COc1ccc(/C=C\c2onc(C)c2S(=O)(=O)N2CCC(C(=O)Nc3cccc(C)c3C)CC2)cc1, the survival is reported as 68% (inactive). With CCC(C(=O)Nc1ccc(F)cc1F)n1nc(-c2ccccc2)c2c(c1=O)CCCC2 (stereo not given) the survival was 38% (active). With CCSc1ncc(Cl)c(C(=O)Nc2c(C(=O)Nc3cccc(C)c3)oc3ccccc23)n1 the survival was 109% (inactive). Cc1cc(C)c2oc(-c3cccc(NC(=O)COc4ccccc4Cl)c3C)nc2c1 was tested, and the survival was 42% (active). With Cc1cc(C)n2nc(-c3ccc(Cl)cc3)nc2n1 the survival was 76% (inactive). With Cc1nc2c(C(=O)NCc3ccccc3)cnn2c(C)c1Cc1ccc(F)cc1 the survival was 83% (inactive). In the case of Fc1ccc(-n2ncc3c(Nc4cccc(Cl)c4)ncnc32)cc1, the survival is reported as 67% (inactive). With CC(=O)N1CCc2cc(CNC(=O)Cc3ccc(F)cc3)ccc21 the survival was 94% (inactive). Cc1nnc(SCc2ccccc2Cl)c2cc3occc3n12 was tested, and the survival was 74% (inactive). For COc1ccc(Cc2nnc(C(=O)NCCCN3CCN(c4ccccc4F)CC3)o2)cc1OC, the survival was 78% (inactive). With O=S(=O)(NCc1ccccc1Cl)c1ccc(-c2cnc(C3CC3)o2)cc1 the survival was 101% (inactive). For Cc1cc2nnc(SCc3ccc(F)cc3)n2c2ccccc12, the survival was -1% (active). With Cc1cc(C)n(CCc2nc3c4ccccc4nc(N4CCN(c5cccc(C)c5C)CC4)n3n2)n1 the survival was 86% (inactive). In the case of Cc1ccc(CSc2ccc(-c3cccs3)nn2)cc1, the survival is reported as 89% (inactive). In the case of Cn1c(C(C(=O)NCC2CCCO2)N(Cc2ccc(F)cc2)C(=O)Cn2nnc3ccccc32)nc2ccccc21 (stereo not given), the survival is reported as 95% (inactive). For CC(=O)Nc1nonc1-c1nnc(SCc2ccc(Cl)cc2)n1C, the survival was 42% (active). In the case of CCc1ccc(-c2nn(CC(=O)NC3CCCC3)c3c2cnc2ccc(C)cc23)cc1, the survival is reported as 37% (active). O=C1C(=Cc2ccc3c(c2)OCO3)C(=O)c2ccccc21 was tested, and the survival was 64% (inactive). With CCC(=O)Nc1nnc(S(=O)(=O)N(C)Cc2ccc(Cl)cc2)s1 the survival was 94% (inactive). CCN1CCN(c2ncnc3c2cnn3-c2ccc(C)cc2)CC1 was tested, and the survival was 101% (inactive). With Cc1ccc2nc(-c3ccsc3)c(Nc3ccc(Cl)cc3)n2c1 the survival was 73% (inactive). Cc1ccc(N2C(=O)CCSC23C(=O)N(Cc2ccccc2)c2ccccc23)cc1 (stereo not given) was tested, and the survival was 89% (inactive). For CSCCC(NS(=O)(=O)c1ccc2c(c1)oc(=O)n2C)C(=O)Nc1ccc(Cl)cc1 (stereo not given), the survival was 94% (inactive). CN(C)c1ccc(C(=O)Nc2cccc(-c3nc4cccnc4s3)c2)cc1 was tested, and the survival was 49% (inactive). For FC(F)(F)c1nnc2c3ccccc3nc(-c3ccccc3)n12, the survival was 29% (active). In the case of COc1ccc2c(c1)c1c(c(=O)n(Cc3ccccc3)c(=O)n1Cc1cccc(Cl)c1)n2C, the survival is reported as 82% (inactive). For C=Cc1ccc(CN2C(=O)N(c3cccc(Cl)c3)S(=O)(=O)c3ccccc32)cc1, the survival was 64% (inactive). For CC1CCN(C(=O)c2cnn(-c3ccc(Cl)cc3)c2C2CCN(C(=O)OC(C)(C)C)CC2)CC1, the survival was 76% (inactive). Cc1ccccc1-c1noc(-c2ccccc2OCC(=O)Nc2ccccc2[N+](=O)[O-])n1 was tested, and the survival was 45% (inactive). COc1ccccc1C(=O)n1nc(-c2ccccc2)nc1NCc1ccc(Cl)cc1 was tested, and the survival was 56% (inactive). For N#C/C(=C\C1CC=CCC1)c1nc2ccccc2[nH]1 (stereo not given), the survival was 86% (inactive). CCCOc1cccc(C(=O)Nc2cc(-c3nc4ccccc4[nH]3)ccc2C)c1 was tested, and the survival was 56% (active). With CN(C)C(=O)Cn1nc(-c2ccccc2)c2ccccc2c1=O the survival was 92% (inactive).
